Here are results for 104 compounds from PubChem BioAssay AID624133 (Broad Institute, 2012).

The whole screen tested about 1,600 compounds, of which about 1,300 (81%) were called active. No rule for the calls is given here. So high a share suggests a set chosen from earlier hits. The list is a sample of the results. Potency and affinity values are given separately.

The experiment in a line: non-specific 3'UTR reporter inhibition in Clone20-Shn3RL – cell-based, Renilla luciferase, cherry-picked, counter-screen for Shn3 inhibitor project, dose response (AID 624133).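 Also: 0% = neutral control wells and -100% = positive control wells.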 The note with it: Clone20-Shn3RL cells, Renilla luciferase luminescence, 24 h; at 35 µM (top of the series) unless noted.
With `CCOC(=O)C1CCN(c2cc3c(cc2NC(=O)c2ccccc2Br)n(C)c(=O)n3C)CC1`, the activity change, negative = inhibition is -4.54%.

`COc1ccc(NC(=O)CCOc2cc(C)ccc2C)cc1S(=O)(=O)N1CCCCC1`: the activity change, negative = inhibition worked out at 267%. To `COc1cc(OC)cc(C(=O)OCC(=O)Nc2ccc(F)cc2F)c1` belongs 11.1%. Regarding `CCOc1ccc(Br)cc1C1=CC(=O)C[C@H](c2ccc(OC)cc2)C1`, the activity change, negative = inhibition came out at 133%.

Consider `COc1ccc(-c2cc3nc(C)n(N)c(=O)c3s2)cc1`, for which the activity change, negative = inhibition is 13%. To `CCSc1nnc(NC(=O)c2nc(S(=O)(=O)Cc3ccc(F)cc3)ncc2Cl)s1` belongs -75%.

With `c1ccc(-c2cc(CSc3nc4ccccc4[nH]3)on2)cc1`, the activity change, negative = inhibition is -121%.

In the case of `COc1ccccc1-n1c(SCC(=O)Nc2cc(C)on2)nc2c(c1=O)SCC2`, the activity change, negative = inhibition was 58.3%. With `CSCCC(NC(=O)c1ccccc1)C(=O)OCC(=O)N(C)CCC#N` (centres undefined), the activity change, negative = inhibition is 16.7%.

Regarding `CN(CC(=O)Nc1ccccc1Cl)C(=O)c1cccc(S(=O)(=O)N2CCN(c3ccccc3)CC2)c1`, the activity change, negative = inhibition was -11.9%. `Cc1cc(C(=O)COc2cccnc2[N+](=O)[O-])c(C)n1-c1ccccc1`: the activity change, negative = inhibition is -74.4%.

For the compound `CNS(=O)(=O)c1cccc(C(=O)OCc2cc(C(C)=O)ccc2OC)c1`, the activity change, negative = inhibition was determined as 329%. `Cc1ccccc1N/C(=N/S(=O)(=O)c1ccccc1)c1ccc(F)cc1`: the activity change, negative = inhibition was determined as 55.6%. To `COc1ccc(OC)c(NC(=O)c2cc(-c3cc(F)ccc3OCC3CCCO3)n[nH]2)c1` (centres undefined) belongs 26.4%; to `CCC12CN(S(=O)(=O)c3ccc(C)cc3)CC(CC)(CN(S(=O)(=O)c3ccc(C)cc3)C1)C2=O`, 154%; to `COc1ccc(C(O)c2nc(-c3cccc(F)c3)cs2)cc1` (centres undefined), 45.8%. Consider `O=C(c1n[nH]c(=O)c2ccccc12)N1CCN(C2c3ccccc3-c3ccccc32)CC1`, for which the activity change, negative = inhibition is -59.1%. In the case of `CCOc1ccc(NS(=O)(=O)c2cc(C(=O)NCCN3CCOCC3)ccc2C)cc1`, the activity change, negative = inhibition is 360%. To `Cc1ccc(NC(=O)NCCCN2CCOCC2)cc1` belongs -95.8%; to `O=C(Cc1ccccc1)NCCS(=O)c1ccc(Cl)cc1` (centres undefined), 58.3%; to `CC(C)(CNC(=O)c1ccc(Cl)c(S(=O)(=O)N2CCc3ccccc3C2)c1)N1CCOCC1`, -44.4%. To `CCN(CC)S(=O)(=O)c1ccc(N2CCOCC2)c(NC(=O)c2nn(C(C)C)c(=O)c3ccccc23)c1` belongs -4.17%; to `Cc1ccc(OC(=O)CCC(=O)Oc2ccc(C)cc2C)c(C)c1`, 70.8%. As to `CC(C)C[C@@H](CO)N(Cc1ccccc1)S(=O)(=O)N(Cc1ccccc1)[C@H](CO)CC(C)C`, the activity change, negative = inhibition was -80%.

Consider `O=C(Nc1ccccc1)Nc1cc(OCC(F)(F)F)cc(OCC(F)(F)F)c1`, for which the activity change, negative = inhibition was found to be 0%. To `O=C(NCCCn1ccnc1)C(=O)NCC1OCCCN1S(=O)(=O)c1ccccc1` (centres undefined) belongs 8.33%; to `CC(=O)N1CCOc2cc(S(=O)(=O)NCc3ccc(F)cc3)c(C)cc21`, 179%. `Cc1cc(S(=O)(=O)NCc2ccncc2)c(C)cc1Br`: the activity change, negative = inhibition is 275%. To `Cc1ccc(S(=O)(=O)NCc2ccncc2)cc1C` belongs 25%; to `COCc1nn2c(N)c(C#N)cnc2c1-c1ccccc1`, 16.7%; to `CC(=O)OCC(=O)[C@@]1(O)CC[C@H]2[C@@H]3CCC4=CC(=O)CC[C@]4(C)[C@H]3C(=O)C[C@@]21C`, 12.2%.

In the case of `CC(NNC(=S)N1CCN(c2ccccn2)CC1)c1nccc2ccccc12` (centres undefined), the activity change, negative = inhibition worked out at 300%. In the case of `Cc1c(C)c2ccc(OCC(=O)Nc3ccccn3)c(C)c2oc1=O` it was 107%. With `Cc1ccc(S(=O)(=O)NCCc2cc3ccc(C)cc3[nH]c2=O)cc1`, the activity change, negative = inhibition was determined as 33.6%. In the case of `Cc1cc(C(=O)COC(=O)c2ccccc2O)c(C)n1Cc1cccs1` it was -4.54%; in that of `COc1ccc(OC)c(NC(=O)CN(Cc2ccc(F)cc2)C2CCCCC2)c1`, -40%. To `CN=C1c2cc3cc(OC)ccc3n2CCN1Cc1ccccc1` belongs 64.3%.

Turning to `CC(C)(C)c1nc(NCCN2CCOCC2)c2nnn(Cc3ccccc3Cl)c2n1`, the activity change, negative = inhibition was -45.5%.

Consider `CCC(C)[C@H]1CNC(=S)N1CCc1cc(C(F)(F)F)cc(C(F)(F)F)c1` (some centres undefined), for which the activity change, negative = inhibition worked out at 177%. To `CCN(CC)C(=O)C1CCCN(c2ccc([N+](=O)[O-])cc2[N+](=O)[O-])C1` (centres undefined) belongs 58.3%. For `C[C@]12CC[C@H](O)CC1=CCC1C2CC[C@@]2(C)C1CCC21OCCO1` (some centres undefined), the activity change, negative = inhibition was 16.7%. In the case of `Cc1cc(-n2c(C)cc(C(=O)CSc3nncn3C)c2C)no1`, the activity change, negative = inhibition is -18.2%. To `CCOc1ccc2nc(SC3CC(=O)N(c4ccc(C)cc4)C3=O)sc2c1` (centres undefined) belongs 30%. With `Cc1ccc(CNC(=O)c2ccc3c(=O)c(O)c(-c4ccc(C)cc4)[nH]c3c2)cc1`, the activity change, negative = inhibition was -14.3%. With `CCc1c(O)nc(SCC(=O)Nc2ccccc2)n(-c2ccccc2)c1=O`, the activity change, negative = inhibition amounted to 80%.

Take `CN(C(=O)CSc1nc(-c2cccs2)nc2ccccc12)C1CCS(=O)(=O)C1` (centres undefined): the activity change, negative = inhibition is -119%. In the case of `CCN(CC)Cc1c(O)ccc2c1O/C(=C\C=C\c1ccccc1)C2=O` it was 60%; in that of `O=C(NCCc1ccccc1)c1ccc2c(c1)OCCO2`, -2.38%; in that of `COc1ccc2c(c1OC)C(=O)N1c3ccccc3C(=O)N(c3ccccc3F)C21` (centres undefined), 87.5%. Regarding `CSc1nnc(-c2ccco2)n1-c1ccccc1`, the activity change, negative = inhibition turned out to be 31.8%.

Regarding `CC(C)N1CCN(c2ccc(OCC3COC(Cn4cncn4)(c4ccc(Cl)cc4Cl)O3)cc2)CC1` (centres undefined), the activity change, negative = inhibition turned out to be 0%.

Regarding `COc1c(CC=C(C)C)cc(C2CC(=O)c3c(O)cc(O)cc3O2)cc1CC=C(C)C` (centres undefined), the activity change, negative = inhibition came to 50%.

On to `Nc1nc(N)c2cc(S(=O)(=O)c3ccc4ccccc4c3)ccc2n1`, for which the activity change, negative = inhibition worked out at 16.7%. To `C[C@@H]1CN([C@H](C)CO)C(=O)CCCn2nncc2CO[C@H]1CN(C)S(=O)(=O)c1ccc2c(c1)OCCCO2` belongs -47.9%; to `O=C(NCCNC(=O)Oc1cccc2ccccc12)Oc1cccc2ccccc12`, 41.7%; to `COc1cc(OC)c(OC)cc1CCC(C)NCCC(c1ccccc1)c1ccccc1` (centres undefined), -33.3%. As to `Cc1ccc(C)c(N2CCN(S(=O)(=O)c3ccc4[nH]c(=O)ccc4c3)CC2)c1`, the activity change, negative = inhibition was found to be 4.54%. In the case of `CC1(Cc2ccc(OC(F)(F)F)cc2)C(=O)Nc2c(Cl)ccc(Cl)c21` (centres undefined) it was 30%; in that of `Cc1csc(=O)n1CC(=O)OCC(=O)c1c(N)n(C)c(=O)n(C)c1=O`, 10%.

As to `COc1ccc(CC(=O)Nc2ccncc2Cl)cc1`, the activity change, negative = inhibition was -54.2%. Turning to `O=[N+]([O-])c1cccc(S(=O)(=O)NCc2ccncc2)c1`, the activity change, negative = inhibition was found to be 14.3%. In the case of `NS(=O)(=O)c1ccc(CNC(=S)NC(=O)c2ccco2)cc1` it was 40.3%; in that of `Cc1ccc(-c2nc(-c3ccccn3)no2)cc1`, -90.9%; in that of `c1ccc(-c2noc(-c3ccc4ccccc4c3)n2)nc1`, -2.38%. Consider `CCOC(=O)c1c(NC(=O)c2nn(CC)cc2Br)sc(C)c1C`, for which the activity change, negative = inhibition was 16.7%. To `CN(C)c1ccc(/C=C/c2ccc3ccccc3n2)cc1` belongs 117%.

Consider `Fc1ccccc1N1CCN(Cc2nc(-c3ccccc3)no2)CC1`, for which the activity change, negative = inhibition is -87.1%.

As for `O=C(Nc1ccc([N+](=O)[O-])cc1)C(=O)Nc1cccc(C(=O)O)c1`, the activity change, negative = inhibition was 43.3%. To `COc1ccc(NS(=O)(=O)c2ccc(-c3cnc(C4CC4)o3)cc2)cc1OC` belongs 40%; to `Cc1oc(=O)c(NC(=O)c2ccc(Cl)cc2)cc1C(=O)c1ccccc1`, -75%; to `O=C(CN1C(=O)c2ccccc2S1(=O)=O)c1ccc(Cl)cc1Cl`, -103%. In the case of `O=C(CN1C(=O)c2ccccc2S1(=O)=O)c1ccc2c(c1)OCCCO2` it was -16.7%; in that of `CC1CCN(C(=O)c2ccc(N3C(=O)C4CCC(C)CC4C3=O)cc2)CC1` (centres undefined), 27.8%. In the case of `CCN(CC)C(=O)[C@H]1C[C@H](CC(=O)NC/C=C(\C)CCC=C(C)C)C(=O)N2CCc3c([nH]c4cc(CCC(=O)N(C)C)ccc34)[C@]12C` it was -16.7%; in that of `COc1ccc(C(=O)NNC(=O)c2cccc(S(=O)(=O)N3CCOCC3)c2)cc1`, 19.6%; in that of `O=C(Nc1nc(-c2ccccc2)cs1)C1CCCCN1S(=O)(=O)c1ccccc1` (centres undefined), -104%.

`O=C(O)C1(Nc2ccccc2Cl)CCCC1`: the activity change, negative = inhibition was -15%. In the case of `Cc1cc(C(=O)Cn2cnc3cc(F)ccc3c2=O)c(C)n1C1CC1` it was -16.7%; in that of `Cc1ccc(C(=O)Nc2ccc3c(c2)C(=O)N(CC2CCCO2)C3=O)cc1` (centres undefined), 80%. In the case of `CC(C)NCC(O)COc1cccc2ccccc12` (centres undefined) it was -29%; in that of `COc1ccc(S(=O)(=O)N2CCOCC2)cc1NC(=O)COC(=O)CC1CC2CCC1C2` (centres undefined), 50%; in that of `COc1cc(NS(=O)(=O)c2ccc(C)cc2C)cc(OC)c1OC`, -27.3%.

`CCCC(c1nnnn1Cc1ccc(OC)cc1)N1CCN(c2ccccc2)CC1` (centres undefined): the activity change, negative = inhibition was 117%. In the case of `C=CCOC(=O)C1=C(C)N=C2SCCC(=O)N2C1c1cccs1` (centres undefined) it was -29.2%. In the case of `CCO[C@@H]1OC(C(=O)NC2CC2)=C[C@H](c2coc3ccccc3c2=O)[C@H]1CCCO` it was 120%; in that of `Cc1ccc(S(=O)(=O)N2CCCCC2)cc1NS(=O)(=O)c1ccccc1F`, 200%; in that of `COc1ccccc1C(=O)Nc1nc2ccccc2[nH]1`, 43.3%. For the compound `CN(C)c1ccc(/C=C/c2nc3ccccc3s2)cc1`, the activity change, negative = inhibition is 27.8%. To `COc1ccc(N(C)C(=O)c2ccc3snnc3c2)cc1` belongs -52.1%; to `O=C1CCc2cccc(O)c2N1`, -23.2%. In the case of `Cc1c(CCOC(=O)CC23CC4CC(CC(C4)C2)C3)sc[n+]1CC(=O)c1ccc(Br)cc1` it was -59.3%.

Consider `CN(C)CCN1C(=O)c2cccc3cc([N+](=O)[O-])cc(c23)C1=O`, for which the activity change, negative = inhibition is 310%. For `CSc1cccc(NC(=O)N2CCCC(CNS(=O)(=O)Cc3ccccc3)C2)c1` (centres undefined), the activity change, negative = inhibition came out at 62.5%. In the case of `CCN(CC)c1ccc2c(c1)oc(=O)c1c(Cl)cc(=O)oc12`, the activity change, negative = inhibition is -33.3%.

Turning to `Cc1cccc(N2CCN(C(=S)Nc3ccc4nc(N5CCN(C)CC5)cc(C)c4c3)CC2)c1C`, the activity change, negative = inhibition was determined as 22.7%. In the case of `O=c1c2ccccc2c(C=Nc2ccccc2O)c(O)n1-c1nccs1` it was -2.5%; in that of `Cc1ccc(-c2cn3cc(C)ccc3n2)cc1`, 10%. In the case of `CC(C)CC(NC(=O)c1ccc(Cl)cc1)C(=O)OCC(=O)c1ccc2c(c1)NC(=O)CO2` (centres undefined) it was -16.7%; in that of `CN1CCN(c2ccc(-c3ccc4ccccc4n3)cc2)CC1`, -31.9%. To `CC(C)(C)n1nnnc1C(c1cccs1)N1CCCC2(CCCCC2)C1` (centres undefined) belongs 54.2%; to `O=C(CSc1nc(C(F)(F)F)cc(=O)[nH]1)N1CCCC1`, 231%; to `CC(=O)N(CCc1ccccc1)c1ccc2c(c1)C1CC2CCN1C(=O)OCc1ccccc1` (centres undefined), -90.9%.

In the case of `COc1ccc(NS(=O)(=O)c2cccc(NC(=O)c3ccc(S(=O)(=O)N4CCCCCC4)cc3)c2)cc1`, the activity change, negative = inhibition was found to be 11.9%. On to `COc1ccc(NS(=O)(=O)c2ccc(N3CCOCC3)c(N)c2)cc1`, for which the activity change, negative = inhibition is -21.1%.
